Parameters in all cases: scale not given: direction of the effect not stated beside the values
Assay [1] concerns the target Protein translocase subunit SecA (Escherichia coli (strain K12)) (UniProt P10408). In words: Assay to Identify E. coli SecA ATPase Inhibitors. Type of assay: functional. Particulars: 30 µM.
For assay [2], the target named is T1, Ubiquitin-activating enzyme e1, putative (Leishmania donovani (strain BPK282A1)) (UniProt E9BSI1).
T1 sequence (whole entry): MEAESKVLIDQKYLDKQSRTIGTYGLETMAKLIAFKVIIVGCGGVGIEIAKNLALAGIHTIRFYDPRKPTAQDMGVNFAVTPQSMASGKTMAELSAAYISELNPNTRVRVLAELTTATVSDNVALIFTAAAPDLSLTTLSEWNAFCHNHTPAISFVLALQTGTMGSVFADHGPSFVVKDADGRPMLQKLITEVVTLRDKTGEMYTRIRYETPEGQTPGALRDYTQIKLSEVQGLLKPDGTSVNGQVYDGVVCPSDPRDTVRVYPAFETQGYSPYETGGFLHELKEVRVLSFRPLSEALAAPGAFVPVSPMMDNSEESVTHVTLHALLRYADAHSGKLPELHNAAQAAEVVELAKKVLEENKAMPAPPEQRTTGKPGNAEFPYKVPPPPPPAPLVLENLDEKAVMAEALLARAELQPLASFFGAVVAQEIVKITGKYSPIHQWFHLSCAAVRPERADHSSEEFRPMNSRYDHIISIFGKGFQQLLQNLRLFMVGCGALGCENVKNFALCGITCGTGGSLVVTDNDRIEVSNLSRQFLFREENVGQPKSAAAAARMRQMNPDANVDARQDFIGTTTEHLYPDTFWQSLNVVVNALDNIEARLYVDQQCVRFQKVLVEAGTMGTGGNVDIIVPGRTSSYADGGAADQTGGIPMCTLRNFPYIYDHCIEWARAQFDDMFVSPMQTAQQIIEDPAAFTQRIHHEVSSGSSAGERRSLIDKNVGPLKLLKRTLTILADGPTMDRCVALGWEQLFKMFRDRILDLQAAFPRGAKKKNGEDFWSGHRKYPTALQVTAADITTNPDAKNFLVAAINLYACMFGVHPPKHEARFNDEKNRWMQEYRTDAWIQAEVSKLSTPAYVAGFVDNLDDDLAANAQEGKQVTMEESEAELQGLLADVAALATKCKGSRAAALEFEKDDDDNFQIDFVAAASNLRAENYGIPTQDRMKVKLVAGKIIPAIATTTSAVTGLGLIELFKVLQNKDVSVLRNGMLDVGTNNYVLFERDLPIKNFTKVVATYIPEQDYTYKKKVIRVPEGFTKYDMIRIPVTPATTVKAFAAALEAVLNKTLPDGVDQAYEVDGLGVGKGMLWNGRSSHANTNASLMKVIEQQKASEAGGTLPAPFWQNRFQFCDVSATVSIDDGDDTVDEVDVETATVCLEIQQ
In words: Leishmania donovani Ubiquitin Activating Enzyme (LdE1). In kind it is functional. The note with it: 30 µM.

For assay [3], the target named is T2, Aspartate--tRNA(Asp/Asn) ligase (Mycobacterium tuberculosis (strain ATCC 25618 / H37Rv)) (UniProt P9WFW3). Further: in the data most compounds retested in dose-response had high values.
T2 sequence (whole entry): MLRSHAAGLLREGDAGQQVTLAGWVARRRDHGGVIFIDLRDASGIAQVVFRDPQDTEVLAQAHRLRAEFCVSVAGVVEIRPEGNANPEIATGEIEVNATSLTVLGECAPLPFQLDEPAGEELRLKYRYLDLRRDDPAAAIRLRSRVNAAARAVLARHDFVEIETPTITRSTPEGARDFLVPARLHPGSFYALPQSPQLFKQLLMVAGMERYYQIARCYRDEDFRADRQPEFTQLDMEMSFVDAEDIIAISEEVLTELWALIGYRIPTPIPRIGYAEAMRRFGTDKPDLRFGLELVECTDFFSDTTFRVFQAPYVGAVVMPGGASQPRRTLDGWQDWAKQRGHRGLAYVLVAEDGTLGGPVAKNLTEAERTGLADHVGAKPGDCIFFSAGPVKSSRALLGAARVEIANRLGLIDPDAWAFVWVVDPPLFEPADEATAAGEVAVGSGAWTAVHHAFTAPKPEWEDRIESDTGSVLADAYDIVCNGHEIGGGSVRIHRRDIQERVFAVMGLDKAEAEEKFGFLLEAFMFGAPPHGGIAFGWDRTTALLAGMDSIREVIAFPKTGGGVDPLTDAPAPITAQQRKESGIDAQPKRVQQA
In words: Assay for Asp RNA synthetase-1 from Mycobacterium tuberculosis. In kind it is functional. The note with it: 30 µM.

Assay [4] addresses AMP-activated protein kinase, AMPK (Homo sapiens) (UniProt P54646+O43741+P54619+Q9UGJ0+Q9Y478+Q13131+Q9UGI9). In words: AMP-dependent Kinase enzyme assay. An in vitro enzyme assay that detects ADP turnover that is directly proportional to AMPK activity. This uses naive AMPK that is activated during the assay with MK-8722. Particulars: 30 µM. In kind it is functional.
In assay [5] the target is Sialic acid-binding Ig-like lectin 9 (Homo sapiens) (UniProt Q9Y336). Put plainly: Hs-Siglec9 ALPHAscreen SOP 20170721. The note with it: 10 µM.
Sequence of Sialic acid-binding Ig-like lectin 9 (Homo sapiens) (Q9Y336 whole entry): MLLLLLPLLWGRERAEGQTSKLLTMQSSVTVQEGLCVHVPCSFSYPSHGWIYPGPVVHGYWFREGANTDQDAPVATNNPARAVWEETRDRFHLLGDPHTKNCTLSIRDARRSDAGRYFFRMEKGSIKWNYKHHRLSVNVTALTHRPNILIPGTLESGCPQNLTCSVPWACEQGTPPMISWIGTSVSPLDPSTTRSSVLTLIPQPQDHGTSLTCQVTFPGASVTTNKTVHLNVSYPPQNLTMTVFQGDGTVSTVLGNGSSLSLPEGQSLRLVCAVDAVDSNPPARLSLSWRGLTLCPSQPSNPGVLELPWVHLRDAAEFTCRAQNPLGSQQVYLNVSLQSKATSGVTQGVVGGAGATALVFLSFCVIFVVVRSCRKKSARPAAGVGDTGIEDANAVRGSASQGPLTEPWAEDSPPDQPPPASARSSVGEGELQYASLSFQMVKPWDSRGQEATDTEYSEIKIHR
Assay [6] has as its system Trypanosoma cruzi. In words: Trypanosoma cruzi phosphomannomutase and mannose-1-phosphate guanylyltransferase assay. The note with it: 10 µM. In kind it is functional.
Assay [7] deals with T3, Arginase-2, mitochondrial (Homo sapiens) (UniProt P78540).
T3 sequence (whole entry): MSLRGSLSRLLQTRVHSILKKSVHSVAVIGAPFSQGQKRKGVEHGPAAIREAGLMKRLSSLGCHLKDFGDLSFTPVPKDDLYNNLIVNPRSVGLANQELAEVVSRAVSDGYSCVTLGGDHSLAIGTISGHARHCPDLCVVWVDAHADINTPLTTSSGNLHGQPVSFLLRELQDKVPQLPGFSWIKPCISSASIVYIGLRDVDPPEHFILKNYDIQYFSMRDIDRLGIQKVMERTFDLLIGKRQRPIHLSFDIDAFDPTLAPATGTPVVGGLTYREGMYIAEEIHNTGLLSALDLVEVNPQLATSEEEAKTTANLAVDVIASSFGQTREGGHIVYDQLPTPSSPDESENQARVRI
Put plainly: in vitro enzyme assay to detect the production of urea directly proportional to the activity of Arginase II. Further: in the data most compounds retested in dose-response had high values. Type of assay: functional. The note with it: 33.3 µM.

Assay [8] deals with T4, Proteasome subunit beta (Trypanosoma cruzi) (UniProt O96673).
T4 sequence (whole entry): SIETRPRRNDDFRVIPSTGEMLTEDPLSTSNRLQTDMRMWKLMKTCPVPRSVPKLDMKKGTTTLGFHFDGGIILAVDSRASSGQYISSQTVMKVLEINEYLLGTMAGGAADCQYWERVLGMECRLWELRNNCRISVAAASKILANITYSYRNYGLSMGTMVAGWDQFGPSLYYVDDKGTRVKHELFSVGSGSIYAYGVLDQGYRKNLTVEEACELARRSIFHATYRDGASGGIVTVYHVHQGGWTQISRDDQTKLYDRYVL
In words: Trypanosoma cruzi proteasome chymotrypsin-like activity (TcProtChymo) assay. Further: in the data most compounds retested in dose-response had high values. In kind it is functional. Particulars: 9.37 µM.

For assay [9], the species on record is Homo sapiens. In words: To identify inhibition of the IFN signalling (Jak-Stat) pathway via expression of an eGFP reporter gene under the control of an IFN-stimulated response element (ISRE) containing MxA promoter. Particulars: 30 µM. Type of assay: functional.
Assay [10] addresses Shiga toxin 2 (Escherichia coli O157:H7) (UniProt P09385+P09386). In words: E. coli 0.157:H7 Shiga Toxin SOP - stx2 screening assay. In kind it is functional. The note with it: 30 µM.
Assay [11] concerns the target T5, Tyrosyl-tRNA synthetase, putative (Trypanosoma cruzi (strain CL Brener)) (UniProt Q4DSP6).
T5 sequence (whole entry): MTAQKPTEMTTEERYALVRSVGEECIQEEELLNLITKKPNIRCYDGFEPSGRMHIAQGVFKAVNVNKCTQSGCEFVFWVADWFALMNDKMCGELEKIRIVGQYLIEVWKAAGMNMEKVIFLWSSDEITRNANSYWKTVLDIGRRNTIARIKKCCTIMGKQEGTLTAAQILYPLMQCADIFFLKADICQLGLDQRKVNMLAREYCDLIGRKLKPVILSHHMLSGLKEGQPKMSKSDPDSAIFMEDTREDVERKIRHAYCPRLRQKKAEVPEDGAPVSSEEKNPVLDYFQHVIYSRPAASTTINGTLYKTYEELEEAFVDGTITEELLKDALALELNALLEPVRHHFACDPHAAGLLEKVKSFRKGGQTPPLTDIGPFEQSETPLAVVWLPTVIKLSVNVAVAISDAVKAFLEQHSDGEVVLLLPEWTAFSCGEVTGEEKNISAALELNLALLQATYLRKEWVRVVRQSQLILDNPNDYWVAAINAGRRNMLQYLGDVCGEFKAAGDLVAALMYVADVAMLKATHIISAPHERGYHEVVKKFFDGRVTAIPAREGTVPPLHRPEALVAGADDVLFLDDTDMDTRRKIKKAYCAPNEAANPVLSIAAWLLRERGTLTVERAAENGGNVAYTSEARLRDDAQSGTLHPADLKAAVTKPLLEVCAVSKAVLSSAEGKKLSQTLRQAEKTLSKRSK
Put plainly: Trypanosoma cruzi tyrosyl tRNA synthetase (TcYRS) _High Tyrosine SOP. Further: in the data most compounds retested in dose-response had high values. In kind it is functional. Particulars: 30 µM.

Assay [12] concerns the target T5, Tyrosyl-tRNA synthetase, putative (Trypanosoma cruzi (strain CL Brener)). Put plainly: Trypanosoma cruzi tyrosyl tRNA synthetase (TcYRS) SOP. In kind it is functional. The note with it: 30 µM.
The target in assay [13] is Chromo domain-containing protein 1 (Saccharomyces cerevisiae (strain ATCC 204508 / S288c) (Baker's yeast)) (UniProt P32657). Put plainly: ScCHD-1 Enzyme Inhibition Assay. Further: in the data most compounds retested in dose-response had high values. In kind it is functional. The note with it: 30 µM.
Sequence of Chromo domain-containing protein 1 (Saccharomyces cerevisiae (strain ATCC 204508 / S288c) (Baker's yeast)) (P32657 whole entry, the tested form may be a part): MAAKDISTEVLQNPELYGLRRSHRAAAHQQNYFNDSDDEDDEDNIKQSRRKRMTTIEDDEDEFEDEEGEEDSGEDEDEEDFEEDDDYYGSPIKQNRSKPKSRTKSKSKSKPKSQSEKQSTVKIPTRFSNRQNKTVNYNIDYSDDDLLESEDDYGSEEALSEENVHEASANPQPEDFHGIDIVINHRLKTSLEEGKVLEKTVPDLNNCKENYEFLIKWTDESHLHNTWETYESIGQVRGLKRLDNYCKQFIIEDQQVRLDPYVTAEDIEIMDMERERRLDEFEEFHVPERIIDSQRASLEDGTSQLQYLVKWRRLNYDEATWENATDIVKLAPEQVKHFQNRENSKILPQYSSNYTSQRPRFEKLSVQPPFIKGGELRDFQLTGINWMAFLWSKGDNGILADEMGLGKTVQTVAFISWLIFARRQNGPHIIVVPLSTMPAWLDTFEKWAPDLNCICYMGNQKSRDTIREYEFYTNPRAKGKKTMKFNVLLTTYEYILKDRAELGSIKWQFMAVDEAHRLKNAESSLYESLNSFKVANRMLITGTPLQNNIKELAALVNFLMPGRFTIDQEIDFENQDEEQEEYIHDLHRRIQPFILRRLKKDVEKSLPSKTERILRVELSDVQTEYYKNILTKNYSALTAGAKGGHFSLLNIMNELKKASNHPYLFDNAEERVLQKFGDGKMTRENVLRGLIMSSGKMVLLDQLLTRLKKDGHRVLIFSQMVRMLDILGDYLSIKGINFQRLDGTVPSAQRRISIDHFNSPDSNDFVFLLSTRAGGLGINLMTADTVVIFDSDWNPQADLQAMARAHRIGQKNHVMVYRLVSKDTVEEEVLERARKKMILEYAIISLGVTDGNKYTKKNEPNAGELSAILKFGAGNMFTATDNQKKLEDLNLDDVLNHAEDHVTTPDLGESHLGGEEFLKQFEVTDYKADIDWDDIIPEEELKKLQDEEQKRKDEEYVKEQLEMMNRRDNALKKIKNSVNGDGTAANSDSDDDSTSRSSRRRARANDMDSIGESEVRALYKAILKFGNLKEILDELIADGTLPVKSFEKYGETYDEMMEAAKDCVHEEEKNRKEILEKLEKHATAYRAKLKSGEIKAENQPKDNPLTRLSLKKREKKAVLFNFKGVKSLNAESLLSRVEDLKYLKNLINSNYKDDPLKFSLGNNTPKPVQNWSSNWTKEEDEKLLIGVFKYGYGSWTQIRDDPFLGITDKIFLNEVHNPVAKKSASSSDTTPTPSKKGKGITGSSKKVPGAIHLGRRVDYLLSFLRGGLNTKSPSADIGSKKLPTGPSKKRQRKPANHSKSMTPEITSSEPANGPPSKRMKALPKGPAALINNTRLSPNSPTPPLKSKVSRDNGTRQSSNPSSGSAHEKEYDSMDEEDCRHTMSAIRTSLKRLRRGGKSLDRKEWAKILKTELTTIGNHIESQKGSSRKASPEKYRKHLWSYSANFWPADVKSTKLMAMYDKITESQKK

For some assays here: Measured potencies and affinities stand elsewhere.

From ChEMBL document CHEMBL3988442, “University of Dundee, Small-Polar-MMV Screening Library” (2021) come the findings set out here.

Sequence of Protein translocase subunit SecA (Escherichia coli (strain K12)) (P10408 whole entry): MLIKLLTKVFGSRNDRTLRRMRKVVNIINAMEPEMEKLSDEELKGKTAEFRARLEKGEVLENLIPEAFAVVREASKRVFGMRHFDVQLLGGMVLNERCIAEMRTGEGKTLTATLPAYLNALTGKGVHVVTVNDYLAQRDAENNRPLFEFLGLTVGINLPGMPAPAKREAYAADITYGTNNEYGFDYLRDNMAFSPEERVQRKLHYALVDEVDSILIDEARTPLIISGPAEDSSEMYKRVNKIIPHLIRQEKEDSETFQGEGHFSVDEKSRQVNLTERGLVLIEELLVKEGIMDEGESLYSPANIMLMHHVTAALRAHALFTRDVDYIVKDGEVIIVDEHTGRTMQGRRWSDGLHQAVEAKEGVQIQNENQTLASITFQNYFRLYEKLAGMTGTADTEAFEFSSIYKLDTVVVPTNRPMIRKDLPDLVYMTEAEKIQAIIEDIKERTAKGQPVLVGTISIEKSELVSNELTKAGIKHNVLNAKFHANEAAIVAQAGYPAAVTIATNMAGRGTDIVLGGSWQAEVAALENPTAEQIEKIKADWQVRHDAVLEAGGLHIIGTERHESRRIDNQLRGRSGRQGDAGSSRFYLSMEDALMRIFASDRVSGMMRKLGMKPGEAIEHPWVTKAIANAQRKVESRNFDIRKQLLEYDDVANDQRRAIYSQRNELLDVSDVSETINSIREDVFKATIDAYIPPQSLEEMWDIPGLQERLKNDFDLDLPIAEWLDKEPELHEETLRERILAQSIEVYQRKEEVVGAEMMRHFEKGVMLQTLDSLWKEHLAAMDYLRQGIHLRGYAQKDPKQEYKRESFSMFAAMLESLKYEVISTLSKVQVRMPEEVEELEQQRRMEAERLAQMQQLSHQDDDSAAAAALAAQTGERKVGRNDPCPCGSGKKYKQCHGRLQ

`Cn1cc(N2C(=O)CC[C@@H]3[C@H]2CCN3Cc2ccncc2)cn1`: the Percent Effect in [1] is -1.29%; in assay [2] it was 2.67%; in assay [3] it was -1.89%; in assay [4], -2.47%; in [5], 5.41%; in assay [6], -0.193%. The Percent Effect is -56.1% in assay [7]; 9.06% in assay [8]; -8.54% in assay [9]; -20.8% in assay [10]; 5.21% in assay [11]; 12.5% in [12]. Further, the Percent Effect in assay [13] is -7.17%.
`c1cncc(CO[C@H]2CO[C@@]3(CCN(Cc4ccoc4)C3)C2)c1`: the Percent Effect is -2.55% in assay [1]; -1.33% in [2]; -2.79% in assay [3]; 7.6% in [4]; 8.75% in assay [5]; -4.32% in assay [6]. In addition, the Percent Effect in assay [7] was -6.16%; in assay [8], 12.6%; in [9] it was 2.27%; in [10], -19.8%; in assay [11], 2.12%; in assay [12] it was -2.56%. Also, in [13], the Percent Effect came to 1.04%.
On to `CCN(CCc1ccccc1)Cn1nc(C)c2c(C)onc2c1=O`, for which the Percent Effect in assay [1] was -5.66%; in [2], -8.11%; in [3], 5.17%; in assay [4], -13.6%; in [5], 25.2%; in assay [6], 3.68%. Besides, the Percent Effect in [7] was -3.21%; in assay [8], 7.75%; in assay [9], 5.78%; in assay [10] it was 16%; in assay [11] it was 9.36%; in assay [12], 23.5%. Further, the Percent Effect in [13] is -14.1%.
Regarding `CC(C)=CCN1C(=O)[C@H]2CC[C@@H]1CN(Cc1cccnc1N)C2`, the Percent Effect in assay [1] is 5.73%; in [2] it was 4.17%; in assay [3], 4.65%; in [4] it was 1.92%; in assay [5], 2%; in assay [6], -5.34%. Also, the Percent Effect is 3.53% in [7]; 23.7% in [8]; 7.39% in assay [9]; -25.3% in assay [10]; 7.37% in [11]; 2.56% in [12]. In addition, the Percent Effect in [13] came to 2.83%.
For the molecule `CC(C)N1CCOCC2(CN(Cc3ccccn3)CCO2)C1` (stereo not given), the Percent Effect was -1.27% in assay [1]; 10.4% in assay [2]; 5.23% in assay [3]; 2.61% in assay [4]; -0.373% in assay [5]; -2.86% in [6]. Moreover, the Percent Effect is 5.81% in assay [7]; 3.65% in assay [8]; 5.84% in [9]; -12.2% in [10]; 6.35% in [11]; 3.85% in [12]. The Percent Effect in assay [13] was -3.65%.
